According to PubChem BioAssay (Tox21):
Where “and” joins values, the source holds several entries; their conditions need not be identical. Identical values can stand only once. Calls of active or inactive are those of the source. A call without a number means that no potency is given here. The call rests on the fitted dose curve; in most records, active means well fitted curve in the direction sought with a large enough effect in the repeat runs; inconclusive means weak or mixed curves; inactive means flat fitted curve, though single readings scatter.

Experiment: qHTS assay to test for compound auto fluorescence at 535 nm (green) in HEK293 cell free culture (AID 720682)
Conditions: cell-free medium, green autofluorescence 485/535 nm; series mostly up to 91.3 µM; activity change: at the top concentration
Excerpt: U.S. Tox21 Program National Center for Advancing Translational Sciences [NCATS] NIH Chemical Genomics Center [NCGC] U.S. Environmental Protection Agency [EPA] National Institutes of Environmental Health Sciences [NIEHS] National Toxicology Program [NTP] U.S. Food and Drug Administration [FDA] Tox21 Assay Overview: Compound auto fluorescence often interferes with screening of the compound library against various biological targets and signaling pathways. Some of these compounds may have fluorophoric properties. Such properties may interfere with the assay outputs resulting in false positives and/or negatives. To decrease such complications and ensure the compound activities are relevant in terms of biological response, the Tox21 10K compound library was screened for auto fluorescence. From the fluorophores used as reporter signals in our screening assays, the auto fluorescence equivalencies of compounds against three fluorophores have been evaluated: Triamterene, Fluorescein and Rose Bengal sodium for blue, green and red fluorescence, respectively. The fluorescence intensities were measured using Excitation/Emission wavelengths at 405/460nm, 485/535nm and 540/590nm for blue, green and red labels, respectively. This assay includes the green fluorescence data.
Tox21 Assay Protocol Summary: 5 uL of culture medium (DMEM containing 10% FBS) per well was dispensed into black wall/clear bottom 1536-well plates using a Multidrop Combi Dispenser (ThermoFisher Scientific, Waltham, MA). After 23 nL compound or DMSO vehicle was transferred into assay plate by a pintool work station (Kalypsys, San Diego, CA), fluorescence intensities in the assay plates were measured by an Envision (PerkinElmer, Shelton, CT) plate reader using three labels for measuring blue, green and red fluorescence at […] 460, 535 and 590nm respectively.
Potency means the concentration at half of the fitted maximal effect; tags describe the fitted curve by direction and shape or compound fluorescence and quenching.

SMILES | activity change | Potency
CC(C)CCOCc1ccccc1 | -0.246% (inactive) | –
Cc1cccc(O)c1C | – | inactive
CC(C)(C)c1cc(C(C)(C)C)c(O)c(C(C)(C)C)c1 | – | inactive
O=C1OC2(c3ccc(O)cc3Oc3cc(O)ccc32)c2ccccc21 | – | 3.55 µM [fluorescent] (active) and 3.98 µM [fluorescent] (active)
CCN(CC)C(=O)Nc1ccc(OCC(O)CNC(C)(C)C)c(C(C)=O)c1 (stereo not given) | -0.0978% [at 46 µM, hits give high values] (inactive) | –
CCOC(=O)C(C)C(C)=O (stereo not given) | 0.0281% (inactive) | –
Cc1ccc(S(=O)(=O)Oc2ccc(N=Nc3ccc(-c4ccc(N=Nc5c(O)ccc6cc(S(=O)(=O)O)cc(S(=O)(=O)O)c56)c(C)c4)cc3C)cc2)cc1 | – | inactive
O=Cc1ccc(Cl)cc1 | -0.162% (inactive) | –
Nc1cc(S(=O)(=O)O)cc2cc(S(=O)(=O)O)cc(O)c12 | – | inactive
CCCNC(C)C(=O)Nc1ccccc1C (stereo not given) | 0.0307% [at 46 µM, hits give high values] (inactive) | –
COC(c1ccccc1)(c1ccccc1)[C@H](Oc1nc(C)cc(C)n1)C(=O)O | 0.0349% [at 46 µM, hits give high values] (inactive) | –
CC(=O)C1=C(C)[C@@H]2C[C@@]3(C1)[C@H](C)CC[C@H]3C2(C)C | – | inactive
[Cl][In]([Cl])[Cl] | – | inactive
O=C(Cl)c1cccc(C(=O)Cl)c1 | – | inactive
O=C(Nc1ccccc1SSc1ccccc1NC(=O)c1ccccc1)c1ccccc1 | – | inactive
Nc1nc(=S)c2[nH]cnc2[nH]1 | – | inactive
CCCCCC(=O)O[C@]1(C(C)=O)CC[C@H]2[C@@H]3CCC4=CC(=O)CC[C@]4(C)[C@H]3CC[C@@]21C | – | inactive
O=Nc1ccc(Nc2ccccc2)cc1 | – | inactive
CCCCC/C=C/CC1CC(=O)OC1=O (stereo not given) | -0.0121% (inactive) | –
CC[C@H]1CN2CCc3cc(OC)c(OC)cc3[C@@H]2C[C@@H]1C[C@H]1NCCc2cc(OC)c(OC)cc21 | – | inactive

SMILES | activity change | Potency
O=C(O)CP(=O)(O)O | -0.133% [at 46 µM, hits give high values] (inactive) | –
CCCCC(CC)COC(=O)CC(C(=O)OCC(CC)CCCC)S(=O)(=O)O (stereo not given) | – | inactive
Cc1occc(=O)c1OC(=O)C(C)C | -0.0009% (inactive) | –
Nc1nc2ccccc2[nH]1 | – | inactive
NC12CC3CC(CC(C3)C1)C2 | 0.143% [at 46 µM, hits give high values] (inactive) | –
CN(C)c1ccc(C(=C2C=CC(=[N+](C)C)C=C2)c2ccccc2)cc1 | – | inactive
CC[C@@H](N)CO | 0.0511% [at 95.7 µM, hits give high values] (inactive) | –
CC(=O)OCC1=C(C(=O)O)N2C(=O)[C@@H](NC(=O)Cc3cccs3)[C@H]2SC1 | -0.0117% [at 46 µM, hits give high values] (inactive) | –
Cc1cc(C(C)(C)C)c(O)c(C(C)(C)C)c1 | – | inactive
CC1=C(C=O)C(C)(C)CC=C1 | 0.0139% [at 95.7 µM, hits give high values] (inactive) | –
Cc1ccc(-c2cc(C(F)(F)F)nn2-c2ccc(S(N)(=O)=O)cc2)cc1 | – | inactive
O=C(O)CCc1ccccc1 | 0.0571% (inactive) | –
Nc1ccc(O)cc1 | – | inactive
CN(C)c1ccc2nc3ccc(=[N+](C)C)cc-3sc2c1 | – | inactive
CCC[C@H](N[C@@H](C)C(=O)N1[C@H](C(=O)O)C[C@@H]2CCCC[C@@H]21)C(=O)OCC | -0.0034% [at 46 µM, hits give high values] (inactive) | –
CC(C)C(=O)c1c(C(C)C)nn2ccccc12 | 0.0104% [at 46 µM, hits give high values] (inactive) | –
C=CC(=O)OCCCCCCOC(=O)C=C | – | inactive
CC(C)(C)c1ccccc1 | -0.0203% (inactive) | –
O | – | inactive
CCC(C)(Oc1ccc(C2(c3ccc(OC(C)(CC)C(=O)O)cc3)CCCCC2)cc1)C(=O)O (stereo not given) | 0.073% [at 46 µM, hits give high values] (inactive) | –
